GLS inhibitor: blocks human kidney-isoform glutaminase activity; GLS enzymatic activity, qHTS titration; Potency, µM (titrated, usually from 45.5 µM), for the others: top-dose activity change, negative = inhibition, actives largely listed as inhibitors; actives 0.21% (n = 410,000); O94925; also: % is scaled to controls: 0 for no effect and ±100 for the full control effect
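Coupled fluorescence readout: glutamate oxidase/HRP/Amplex Red detect glutamate formed by hKGA from L-glutamine (1 mM solution added). Buffer 45 mM KH2PO4 pH 8.2, 0.02% Tween-20; reads at t0 and 30 min RT.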
BAZ2B block: BAZ2B (human) inhibition; Q9UIF8; AlphaScreen BAZ2B-H3K14Ac peptide displacement; Potency, µM (doses to about 114 µM), inactives show at the highest dose activity change, negative = inhibition, usual class: inhibitors; actives 4.4% (n = 360,000); also: % is scaled to controls: 0 for no effect and ±100 for the full control effect; nearly all actives have a fitted effect of over 60% in size
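In this displacement format the biotinylated H3(5-23) peptide acetylated at Lys14 serves as ligand at 50 nM, with BAZ2B at 50 nM in PBS pH 7.4 containing 0.01% Tween-20. Donor and acceptor beads are 10 ug/mL final.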
JMJD2A Tudor: JMJD2A Tudor domain (human) inhibition | AlphaScreen JMJD2A-Tudor / H3K4me3 peptide binding | actives 4.4% (n = 390,000) | Potency, µM (top dose mostly 114 µM), without a hit: at the highest dose activity change, negative = inhibition, usual class: inhibitors; also: % is scaled to controls: 0 for no effect and ±100 for the full control effect; nearly all actives have a fitted effect of over 50% in size
HP1b chromo inh: inhibitors of HP1-beta chromodomain binding to methylated histone tails. P83916. AlphaScreen HP1-beta / biotin-H3K9me3 peptide binding. Potency, µM (series often up to 114 µM), for inactives: at the top dose activity change, negative = inhibition, most hits filed as inhibitors. actives 0.56% (n = 390,000). AID 540317; also: nearly all actives have a fitted effect of over 70% in size
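Compound inhibition of the preformed complex between 50 nM HP1-beta and 50 nM biotinylated H3K9me3 peptide was read by AlphaScreen. Buffer was PBS pH 7.4 with 0.01% Tween-20. Incubations ran 30 min at room temperature, with 10 ug/mL donor/acceptor beads.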
G9a inh: G9a (human) methyltransferase inhibition; G9a H3K9 monomethylation, AlphaScreen, 2 h; Potency, µM (series often up to 102 µM), inactives show at the top dose activity, negative = inhibition, actives largely listed as inhibitors; actives 8.8% (n = 350,000); also: % is scaled to controls: 0 for no effect and ±100 for the full control effect; nearly all actives have a fitted effect of over 75% in size
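Readings reflect AlphaScreen signal from monomethyl-H3K9 antibody detection. HMT at 20 nM; substrate b-H3K9 500 nM; cofactor SAM 20 uM; 2 h RT reaction; compounds tested as titrations in qHTS with 15 min preincubation.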
* = called active by the depositor; ! = a repeat was not active; [ ] = dose if it differs, or a comment. Compounds with a hit are over-represented: about 10% of the library has one in this group of screens. Calls follow the shape of the dose curve; as a rule, active = well fitted curve in the direction sought with a large enough effect; inconclusive = small, poorly fitted or top-dose-only effect, or another doubt; inactive = no such curve, though single readings can be large; an effect the other way counts as inactive or inconclusive. Potency is read from the fitted curve at half-maximal effect.

How did COc1ccc(NC(=O)c2cc(-c3ccco3)nc3ccccc23)cn1 do in these assays?
GLS inhibitor: inconclusive; BAZ2B block: 56.2µM*; JMJD2A Tudor: 39.8µM*; HP1b chromo inh: inconclusive; G9a inh: 10.5%[0.501 µM]

What do the screens show for `COc1cccc(/C=C/C(=C2/C(=O)N(c3ccccc3)N=C2C)c2ccc(C)cc2)c1OC`?
GLS inhibitor: 1.2%; BAZ2B block: inconclusive; JMJD2A Tudor: inconclusive; HP1b chromo inh: inconclusive; G9a inh: 1.12µM*

What do the screens show for `COc1ccc2ccc3ccc(OC)c(OC(C)=O)c3c2c1`?
GLS inhibitor: 9.2%; JMJD2A Tudor: 29.9%; HP1b chromo inh: 78.8%

What do the screens show for `Cc1cc(N(CN2CCCC2=O)C(=O)c2ccc(OC(C)C)cc2)no1`?
GLS inhibitor: 2.7%; BAZ2B block: -7.0%; JMJD2A Tudor: -12.0%; HP1b chromo inh: 19.7%; G9a inh: 6.2%

What do the screens show for `Cc1cc(NC(=O)c2ccccc2)ncc1NC(=O)c1ccco1`?
GLS inhibitor: -8.0%; BAZ2B block: -12.5%; JMJD2A Tudor: -11.3%; HP1b chromo inh: 18.0%; G9a inh: 25.1µM*

Results for C#CCOCCOCCOCCNc1nc(N2CCN(C(=O)[C@H]([C@@H](C)CC)n3cc([C@@H](N)Cc4ccc(O)cc4)nn3)CC2)nc(N2CCN(C(=O)[C@H](CCCCN)n3cc([C@@H](N)C(C)CC)nn3)CC2)n1 (stereo partly specified) ?
GLS inhibitor: 28.2%; BAZ2B block: 79.4µM*; JMJD2A Tudor: 50.1µM*; HP1b chromo inh: -2.2%; G9a inh: inconclusive

What do the screens show for `COC(=O)C(CC(=O)c1ccc(Br)cc1)n1ccnc1` (stereo unspecified)?
BAZ2B block: 50.1µM*; G9a inh: inconclusive

How did COc1ccc(CC(=O)NCCc2ccc(S(N)(=O)=O)cc2)cc1 do in these assays?
GLS inhibitor: 14.1%; BAZ2B block: inconclusive; JMJD2A Tudor: -4.9%; HP1b chromo inh: 23.6%; G9a inh: -3.2%

What do the screens show for `COc1ccc(-c2c/c(=N\c3nc(-c4ccccc4)c(C)s3)c3ccccc3o2)cc1O`?
GLS inhibitor: 9.9%; BAZ2B block: 50.1µM*; JMJD2A Tudor: inconclusive; HP1b chromo inh: inconclusive; G9a inh: inconclusive

How did COc1ccc(OCCCCN(C)Cc2ccccc2)cc1 do in these assays?
GLS inhibitor: 1.6%; BAZ2B block: 70.8µM*; JMJD2A Tudor: 20µM*; HP1b chromo inh: inconclusive; G9a inh: inconclusive

Results for CC(C)CCNc1ncnc2c1nnn2Cc1ccccc1Cl ?
GLS inhibitor: 2.4%; BAZ2B block: 15.7%; JMJD2A Tudor: -6.9%; HP1b chromo inh: 32.5%; G9a inh: 6.7%

Results for COc1ccc(/C=C(\NC(=O)c2ccc(OC)cc2)C(=O)NC(CCSC)C(=O)O)cc1 (stereo unspecified) ?
GLS inhibitor: 13.0%; BAZ2B block: -0.3%; JMJD2A Tudor: inconclusive; HP1b chromo inh: 3.6%; G9a inh: -0.1%[2.33 µM]

What do the screens show for `Cc1ccc(/C=C2\SC(=S)N(CCCC(=O)N3CCOCC3)C2=O)cc1`?
GLS inhibitor: 3.4%; BAZ2B block: 11.2µM*; JMJD2A Tudor: 20µM*; HP1b chromo inh: inconclusive

What do the screens show for `COc1ccc2c(Cl)c(-c3nnc4n3CCCCC4)sc2c1`?
GLS inhibitor: -4.0%; BAZ2B block: 15.4%; JMJD2A Tudor: -14.3%; HP1b chromo inh: 25.1%; G9a inh: -12.3%[59 µM]

Results for CN(CC(=O)Nc1cccc(F)c1)CC(=O)Nc1ccccc1-c1ccccc1 ?
GLS inhibitor: -6.3%; JMJD2A Tudor: -19.3%; HP1b chromo inh: 39.3%

Results for O=C1NC(=S)/C(=C\c2ccc(-c3ccccc3Cl)o2)S1 ?
GLS inhibitor: 14.8%; BAZ2B block: 17.8µM*; JMJD2A Tudor: 44.7µM*; HP1b chromo inh: inconclusive; G9a inh: 10µM*

How did Cc1ccc(-c2cc(C(=O)NC3=NCCS3)c3cc(Br)ccc3n2)o1 do in these assays?
BAZ2B block: 14.2%; G9a inh: inconclusive

How did COc1ccc(Br)c2c1-c1nc(NC(=O)c3ccc(F)cc3)sc1C2 do in these assays?
GLS inhibitor: 2.2%; BAZ2B block: 70.8µM*; JMJD2A Tudor: -25.5%; HP1b chromo inh: 33.8%; G9a inh: -21.9%[59 µM]
